This is an account of results in PubChem BioAssay (NCI).

“And” between values parts separate entries of the source, which are not always exact repeats. Identical values can stand only once. The panel holds about 83,000 compounds, 20% with a hit somewhere; the sample as a whole holds those more often.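 Testing used 96-well plates and a 48-hour single-concentration exposure. Example: -40 means 40% of the starting cells died.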 Unmarked numbers belong to inactive results. The source made the active and inactive calls. How the source made its calls: active means growth percent below 10; inactive means the rest.

The experiment has as its system MDA-MB-468 breast. As to the kind of experiment: NCI-60 one-dose screen, 48 h (100 = growth as untreated, 0 = no growth, -100 = all killed). The settings on record: 10 µM unless noted.
For `COc1cc(C(=O)Nc2ccc(N(C)C)cc2)cc(OC)c1OC`, the growth was 80%. As for `CCNC(=O)Oc1ccc(/C(=C(/C)Cc2ccc(OC)cc2)c2ccc(OCCN(CC)CC)cc2)cc1`, the figure is 46.6%; as for `O=C(OCc1ccccc1)c1ccccc1`, 95% and 74.9%. As for `Nc1ccc(F)cc1F`, the figure is 92.7%; as for `COc1cc(NCC(=O)Nc2cc(Nc3cccc(C(F)(F)F)c3)ncn2)c(Cl)c(OC)c1Cl`, 101%; as for `C=CCSc1nnc(-c2ccc(C(C)(C)C)cc2)n1-c1cccc(C(F)(F)F)c1`, 21.5%. As for `COc1cccc(C(=O)Cn2cc(/C=C(\C#N)S(=O)(=O)c3ccccc3)c3ccccc32)c1`, the figure is 104%; as for `O=C1CN(c2ccccc2)C(=O)C1C(=O)Nc1ccc(Cl)c(Cl)c1` (stereo not given), 19.2% [100 µM]; as for `COc1ccc(-c2nc(-c3nc4ccc(OC)cc4[nH]3)cc3c2[nH]c2ccccc23)cc1`, 59.6%.

For the molecule `CN(C)C(CNc1oc(-c2cccc3ccccc23)nc1C#N)c1ccco1` (stereo not given), the growth was 97%. For `C#CC[C@@H]1C[C@]2(C)[C@H]3CC[C@@H]4[C@H]5C(C(=C)C)CC[C@]5(C(=O)NCCCCN)CC[C@@]4(C)[C@]3(C)CC[C@H]2C(C)(C)[C@H]1OC(C)=O` (stereo not given in full) the value was -53.7% (active); for `O=C(O)c1ccc2c(c1Cl)C(=O)c1ccccc1C2=O`, 88.9%; for `COc1cc(C2CC(c3cccc(Nc4ccncc4)c3)=NN2C(C)=O)cc(OC)c1OC` (stereo not given), 86.6%. As for `CN(C)Cc1cn(-c2ncc(-c3ccc(C(F)(F)F)cc3)c(NC3CCCCCC3)n2)nn1`, the figure is 82.9%. On to `C=CCN1C(=O)c2cccc3c(N4CCOCC4)ccc(c23)C1=O`, for which the growth was -40% (active). As for `Cc1ccc(-c2cc(-c3ccc(N(C)C)cc3)n3c(n2)nc2ccccc23)cc1`, the figure is -0.434% (active).

Turning to `COc1cccc(-c2nc3sccn3c2-c2ccnc(NCCNC(=O)Nc3cccc(C(F)(F)F)c3)n2)c1`, the growth was 39.6%. For `Oc1c(I)cc(I)cc1CNCc1ccccn1` the value was 29.3%; for `COc1ccc(-c2coc3c(CO)c(O)ccc3c2=O)cc1`, 82.9%; for `Cc1cc(O)c2c(c1)C[C@H]1[C@@H]3CC[C@H]4CC(=O)CC[C@]4(C)[C@H]3CC(=O)[C@]21C`, 71.4%. As for `CCN(CC)CCCC(C)Nc1ccc2ccc(Cl)cc2n1` (stereo not given), the figure is 77.8%; as for `N#Cc1ccc(/C=C/C(=O)c2ccccc2)cc1`, 43.5% and 48.9%. For `C=CC[N+]1(CCO)CCN=C1CCCCCCCCCCCCC` (stereo not given) the value was -78.3% (active); for `CCN1CCC[C@H]1c1cc(O)c2c(c1OC)C[C@H]1C[C@H]3[C@H](N)C(=O)C(C(N)=O)=C(O)[C@@]3(O)C(=O)C1=C2O`, -18.7% (active).

Turning to `O=C(Nc1cc(-c2ccccc2)[nH]n1)c1ccc(Cl)cc1`, the growth was 73%.
